Screening results (PubChem)
M1 ag: activates human CHRM1 receptor; P11229; activation, % at 3 µM; CHO-K1 hM1, Fluo-8 calcium fluorescence, agonist mode; 0% DMSO, 100% acetylcholine EC100; 360,000 compounds, 0.33% hits;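 active = activation above the run's mean compound activation plus 3 SD, cut at about 16% in these data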;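 note: peak over basal fluorescence ratio within a 140 s kinetic read after compound addition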
Target sequence (P11229 whole entry, looked up): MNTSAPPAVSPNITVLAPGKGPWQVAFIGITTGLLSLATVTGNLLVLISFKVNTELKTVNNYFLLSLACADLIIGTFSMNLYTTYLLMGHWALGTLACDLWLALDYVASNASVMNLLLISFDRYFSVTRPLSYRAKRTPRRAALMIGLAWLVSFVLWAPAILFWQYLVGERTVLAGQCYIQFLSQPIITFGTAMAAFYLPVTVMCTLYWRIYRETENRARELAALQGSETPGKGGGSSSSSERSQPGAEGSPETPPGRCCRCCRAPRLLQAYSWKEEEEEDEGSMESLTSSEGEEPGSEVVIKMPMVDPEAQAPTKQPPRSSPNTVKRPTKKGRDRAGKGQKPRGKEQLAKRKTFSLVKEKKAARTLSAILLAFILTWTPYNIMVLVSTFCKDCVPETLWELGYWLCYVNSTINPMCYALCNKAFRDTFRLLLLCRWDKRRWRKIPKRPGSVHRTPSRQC
M1 ag parental: nonselective activator or artifact in parental CHO-K1 cells. Fluo-8 calcium fluorescence; scaled to maximal ATP response, vehicle zero. activation, % at 3 µM. 360,000 compounds, 0.48% hits; in the data active = activation above about 15%;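 note: untransfected CHO-K1 host cells lacking M1 receptor as counterscreen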
M1 PAM parental: nonselective activator or artifact in parental CHO-K1 calcium assay; activation, % at 3 µM; ATP EC20, Fluo-8 calcium fluorescence; 0% at ATP EC20, 100% at ATP max; AID 602247; 360,000 compounds, 0.02% hits;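 active = activation above the run cutoff, the mean activation of all test compounds plus 3 SD, cut at about 40% in these data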;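 note: peak over basal fluorescence ratio in a 140 s read after ATP addition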
M1 antag: blocks human M1 muscarinic receptor; P11229; CHO-K1 hM1, Fluo-8 calcium fluorescence, ACh EC80 antagonist; inhibition, % at 3 µM; 360,000 compounds, 1.3% hits; AID 588852;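 active = percent inhibition above its own plate's cutoff, namely the mean of that plate's compound wells plus 3 SD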;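 note: peak over basal fluorescence ratio during 140 s after agonist addition; 0% = ACh EC80 plus DMSO and 100% = DMSO alone without agonist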
M1 PAM: potentiates human M1 receptor response to acetylcholine; activation, % at 3 µM; 360,000 compounds, 0.088% hits; CHO-K1 hM1, Fluo-8 calcium fluorescence, ACh EC20; 0% = ACh EC20, 100% = maximal ACh; P11229; AID 588819; in the data active = activation above about 19%, passing the limit was not always enough
CHO-K1 Ca antag: counter-screen for M1 antagonists: effect in parental CHO-K1 cells; ATP-induced calcium, Fluo-8 fluorescence; 360,000 compounds, 0.6% hits; inhibition, % at 3 µM;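 active = inhibition above a per-plate cutoff, the plate's mean sample inhibition plus 3 SD, cut at about 24% in these data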;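 note: 0% = DMSO plus EC80 ATP and 100% = DMSO alone without ATP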
An asterisk follows results filed as active. Hits are enriched below; roughly 2.4% of the tested compounds scored in any of these assays.

SMILES	M1 ag	M1 ag parental	M1 PAM parental	M1 antag	M1 PAM	CHO-K1 Ca antag
CC(Cn1cncn1)C(=O)N1CCN(S(=O)(=O)c2ccccc2)CC1 (stereo not given)	-0.9	0.9	21.3	-6.8	9.8	-12.2
COc1ccccc1CN(C(=O)CNC(=O)c1ccco1)C(C(=O)NCC1CCCO1)c1ccccc1 (stereo not given)	-0.2	7.8	-4.0	18.9	-6.7	2.7
CN1C(=O)CN(CCN2CC(=O)N(C)C(=O)C2)CC1=O	-2.8	0.2	10.1	-17.7	8.8	-8.8
COC(=O)c1ccc(CSc2nc3ccccc3c(=O)n2Cc2ccco2)o1	-5.1	6.1	11.1	36.0*	-20.2	13.2
COC(=O)c1ccc(CN2CCCC(CCC(=O)NCc3ccc(C)o3)C2)cc1 (stereo not given)	53.0*	0.4	26.8	86.8*	-28.9	-9.5
O=C(OCc1cccc(C(F)(F)F)c1)c1cc(S(=O)(=O)N2CCOCC2)ccc1F	-0.3	0.5	-21.2	0.3	2.8	-0.2
Cc1cccc(N=C2C(=O)Nc3c(Cl)cccc32)c1	-1.5	0.2	19.7	-9.9	4.2	-13.2
CCNC(=S)Nc1ccc(S(=O)(=O)Nc2cc(C)nc(C)n2)cc1	-4.2	0.2	12.2	-4.0	5.0	-3.9
O=C1C(=Cc2cccn2-c2ccccc2)C(=O)c2ccccc21	-5.9	15.3*	17.0	-3.6	6.8	-5.5
CCCCCCNCC(=O)N1CCC(Cc2ccccc2)CC1	-11.1	2.9	-21.2	30.8*	-26.4	3.2
COCCNC(=O)c1cccc(OC2CCN(Cc3ccc(C(C)C)cc3)CC2)c1	-7.6	1.6	-3.6	10.6	-11.4	-0.4
CN(C)/C=N/c1sc2c(c1C#N)CC(C)(C)NC2(C)C	-2.6	-0.2	5.7	-17.3	23.0*	-10.2
S=C1NC[C@H](Cc2ccccc2)N1CCCCC1CCCCC1	-3.9	1.1	9.3	4.5	2.3	-11.8
Cc1cccc(-n2ccnc2SCC(=O)c2c(N)n(C3CC3)c(=O)[nH]c2=O)c1C	-6.6	0.8	-2.2	-1.4	7.0	-9.9
Cc1ccc(S(=O)(=O)N2C[C@@H]3CCCC[C@@H]3[C@@H](C)[C@H]2CC(=O)c2ccccc2)cc1	-2.3	0.6	15.4	-9.5	7.6	-16.9
Cc1ccc(OCc2cc(C(=O)N3CCC(Oc4cccnc4)CC3)no2)cc1C	-6.5	15.6*	-0.8	26.4	-20.9	24.8*
Cc1ccc(-n2ncc(C#N)c2/N=C/N2CCN(C)CC2)cc1	-7.2	0.7	19.7	-8.2	-5.7	-7.5
Cc1ccc2cccc(NC(=S)NC(=O)c3ccn(C)n3)c2n1	-8.2	1.1	-4.2	-17.5	-3.3	-13.3
CC(C)CCC1(CCNC(C)c2cccs2)CCOC(C)(C)C1 (stereo not given)	-5.0	0.3	-2.5	-9.4	7.3	-12.1
CCN1CCN(c2ccc(NC(=O)c3ccc(Cl)c(N4CCCC4=O)c3)cc2)CC1	-12.6	0.1	0.6	23.4*	-20.4	-2.5
Cc1cccc(Nc2ncnc3c2cnn3C)c1	2.0	0.3	-9.8	4.8	6.1	29.5*
O=C(Nc1ccc(Cl)cc1)N(CCCN1CCOCC1)Cc1cccs1	-9.0	1.5	-4.0	4.8	-12.0	3.5
COc1ccc(CCN(C)CC(=O)Nc2cc(C)nc3ccccc23)cc1OC	-6.5	4.2	14.4	7.2	-3.4	-8.7
O=C1CN(C(=O)c2cc3ccccc3oc2=O)C(c2ccc(F)cc2)c2cc(F)ccc2N1 (stereo not given)	0.0	1.2	-5.7	7.9	-5.8	25.4*
CN1CCN(CC#CCC(O)(c2ccccc2)c2ccccc2)CC1	-6.2	10.7	21.7	-2.0	3.6	0.1
Cc1cc(C)c2c(=O)[nH]c(SCC(=O)N3CCCCC3)nc2n1	-1.9	-0.4	-6.4	11.3	-3.4	13.6
Cc1ccnc2nc(C(=O)OCCOc3cccc(Br)c3)nn12	3.3	-0.1	-5.0	-20.5	22.9*	25.5*
COc1c(O)cc2c(c1O)C1OC(CO)C(O)C(O)C1OC2=O (stereo not given)	48.4*	-0.4	-13.4	-2.3	-20.3	27.6*
O=C(CSc1cn(Cc2cccc(F)c2)c2ccccc12)NCc1ccc(F)cc1	-4.7	3.7	6.1	31.0*	-13.1	4.9
